Test results as given in PubChem BioAssay.
Calls of active or inactive are those of the source. Unless noted, no rule for the calls is given here.

Experiments:
[1] = test system: Wnt5a (protein binding on small-molecule microarray); assay: small molecules binding Wnt5a protein – biophysical, small-molecule microarray, 635/667 nm fluorescence, primary screen (AID 1142); conditions: 635 nm fluorescence, higher = more signal;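 also: fluorescence read at 667 nm with signal to noise per printed feature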
[2] = ATP-based viability of Huh7 replicon cells – cell-based, CellTiter-Glo luminescence, basal, 48 h, cytotoxicity control for HCV replication inhibitor project, primary screen (AID 1143); conditions: higher = more signal, called active from +8 up or from −8 down;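 also: Huh7 hepatoma cells carrying a hepatitis C replication reporter with no stimulus; test concentration not given here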
[3] = Pseudomonas biofilm growth suppression – PAO1 strain, BacTiter-Glo luminescence, LB-PBS, primary screen (AID 1144); conditions: P. aeruginosa PAO1 biofilm, 12 h, higher = more signal
[4] = basal CRE-LacZ reporter activity in PC12 – cell-based, unstimulated, primary screen (AID 1145); conditions: no forskolin, luminescence, 4.5 h, higher = more signal, called active from +8 up or from −8 down
[5] = forskolin-driven CRE-LacZ activity in PC12 – cell-based, CRE-LacZ reporter, forskolin-stimulated, primary screen (AID 1146); conditions: luminescence, 4.5 h, higher = more signal, called active from +8 up or from −8 down;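 also: PC12 cells with 6xCRE LacZ reporter stimulated by forskolin 10 µM; beta-galactosidase reporter signal reflecting CREB driven transcription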
[6] = biological target: Streptavidin (Streptomyces avidinii) (UniProt P22629); assay: compounds binding control protein streptavidin – biophysical, small-molecule microarray, 635/667 nm fluorescence, artefact control for SMM compound annotation, primary screen (AID 1147); conditions: higher = more signal;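 also: signal reflects streptavidin binding to arrayed compounds as a control protein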
[7] = probe aInhba binding on compound microarray – biochemical, small-molecule microarray, 635/667 nm fluorescence, primary screen (AID 1148); conditions: higher = more signal;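 also: score merges 667nm spot fluorescence with signal-to-noise for antibody binding to printed compounds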
[8] = biological target: Torsin-1A (Homo sapiens) (UniProt O14656); assay: TOR1A wild-type binding on microarray – cell lysate, small-molecule microarray, lysate, 635/667 nm, primary screen (AID 1149); conditions: COS7 hTOR1A-WT lysate, 635 nm fluorescence, higher = more signal
[9] = biological target: Torsin-1A (Homo sapiens) (UniProt O14656); assay: torsin A mutant lysate binding on microarrays – cell lysate, small-molecule microarray, COS7 lysate, 635/667 nm fluorescence, primary screen (AID 1150); conditions: COS7 hTOR1A mutant lysate, 635 nm fluorescence, higher = more signal;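 also: score pools 667 nm emission and signal to noise measuring lysate protein binding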
[10] = test system: Sonic hedgehog protein (Shh); assay: Sonic hedgehog microarray binding compounds – biochemical, small-molecule microarray, 635/667 nm fluorescence, primary screen (AID 1151); conditions: 635 nm fluorescence, higher = more signal;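 also: Shh protein binding to compounds spotted on small-molecule microarray slides; score combines spot fluorescence intensity with signal-to-noise across triplicate slides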
[11] = optical density shifts of acrAB sulA E. coli – strain DRC41, OD650, 48 h, E. coli filamentation inducer project, primary screen (AID 1152); conditions: higher = more signal, called active from +8 up or from −8 down;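 also: E. coli MC1000 strain DRC41 lacking acrAB efflux pump and sulA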
[12] = probe aLefty1 binding on compound microarray – biochemical, small-molecule microarray, 635/667 nm fluorescence, primary screen (AID 1153); conditions: higher = more signal;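 also: score merges spot fluorescence with signal-to-noise ratio from the scanned slide images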
[13] = plasmodial surface anion channel blockers, osmotic lysis – cell-based, P. falciparum Indochina, OD700, 1 h, primary screen (AID 1154); conditions: P. falciparum Indochina infected RBC osmotic lysis, higher = more signal, called active from +8 up or from −8 down
[14] = plasmodial surface anion channel blockers, osmotic lysis – cell-based, P. falciparum Indochina, OD700, 2 h, primary screen (AID 1155);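 also: lysis reports solute entry through the parasite surface anion channel PSAC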; conditions: P. falciparum Indochina infected erythrocytes, higher = more signal, called active from +8 up or from −8 down
[15] = changes in parasitized red cell lysis, either direction – P. falciparum Indochina, OD700, 3 h, PSAC antagonist project, primary screen (AID 1156); conditions: P. falciparum-infected erythrocytes, osmotic lysis, higher = more signal, called active from +8 up or from −8 down
[16] = plasmodial surface anion channel blockers, osmotic lysis – cell-based, P. falciparum Indochina, OD700, 18 h, primary screen (AID 1157); conditions: P. falciparum Indochina infected erythrocytes, osmotic lysis OD700, 18 h; higher = more signal, called active from +8 up or from −8 down
[17] = S6 kinase pathway phospho-S6 level changes – cell-based, A549, cytoblot, luminescence, serum-stimulated, primary screen (AID 1158); conditions: 5 h, higher = more signal;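 also: serum-stimulated A549 lung adenocarcinoma cells; signal is phosphorylated S6 detected by cytoblot immunostaining with HRP secondary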
[18] = biological target: NADPH oxidase 2 (Homo sapiens) (UniProt P04839); assay: compounds shifting NOX2 Amplex Red fluorescence – cell-based, HEK293-NOX2, PMA-stimulated, NOX inhibitor project, primary screen (AID 1159); conditions: 45 min, higher = more signal, called active from +8 up or from −8 down; also: test concentration not given here
[19] = biological target: NADPH oxidase 4 (Homo sapiens) (UniProt Q9NPH5); assay: compounds shifting NOX4 Amplex Red fluorescence – cell-based, HEK293-NOX4, tetracycline-induced, NOX inhibitor project, primary screen (AID 1160); conditions: HEK293-NOX4, Amplex Red H2O2 fluorescence, 45 min; higher = more signal, called active from +8 up or from −8 down
[20] = biological target: NADPH oxidase 5 (Homo sapiens) (UniProt Q96PH1); assay: compounds shifting NOX5 Amplex Red fluorescence – cell-based, HEK293-NOX5, NOX inhibitor project, primary screen (AID 1161); conditions: HEK293-NOX5, ionomycin, 45 min, higher = more signal
Chain of NADPH oxidase 5 (Homo sapiens) (Q96PH1 whole entry, looked up): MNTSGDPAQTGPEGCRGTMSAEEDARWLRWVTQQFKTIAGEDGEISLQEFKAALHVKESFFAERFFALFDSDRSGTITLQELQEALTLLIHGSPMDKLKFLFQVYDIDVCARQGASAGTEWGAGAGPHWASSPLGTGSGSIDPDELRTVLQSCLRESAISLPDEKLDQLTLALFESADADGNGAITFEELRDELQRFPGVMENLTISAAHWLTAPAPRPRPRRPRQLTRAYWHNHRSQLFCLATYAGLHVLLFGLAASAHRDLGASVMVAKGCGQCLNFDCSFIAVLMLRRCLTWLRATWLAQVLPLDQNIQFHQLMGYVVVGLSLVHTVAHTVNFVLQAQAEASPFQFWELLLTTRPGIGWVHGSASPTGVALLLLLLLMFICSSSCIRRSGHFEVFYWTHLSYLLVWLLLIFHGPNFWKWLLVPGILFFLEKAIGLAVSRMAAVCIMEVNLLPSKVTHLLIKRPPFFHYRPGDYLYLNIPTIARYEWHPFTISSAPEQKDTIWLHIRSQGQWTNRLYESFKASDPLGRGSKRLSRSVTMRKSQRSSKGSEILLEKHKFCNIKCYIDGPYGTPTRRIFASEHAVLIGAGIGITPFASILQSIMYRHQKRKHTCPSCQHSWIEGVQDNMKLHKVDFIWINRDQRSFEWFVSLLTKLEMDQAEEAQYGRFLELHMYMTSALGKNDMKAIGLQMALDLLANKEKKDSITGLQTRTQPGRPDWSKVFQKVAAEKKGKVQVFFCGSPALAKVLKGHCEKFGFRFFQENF

Chain of NADPH oxidase 2 (Homo sapiens) (P04839 whole entry, looked up): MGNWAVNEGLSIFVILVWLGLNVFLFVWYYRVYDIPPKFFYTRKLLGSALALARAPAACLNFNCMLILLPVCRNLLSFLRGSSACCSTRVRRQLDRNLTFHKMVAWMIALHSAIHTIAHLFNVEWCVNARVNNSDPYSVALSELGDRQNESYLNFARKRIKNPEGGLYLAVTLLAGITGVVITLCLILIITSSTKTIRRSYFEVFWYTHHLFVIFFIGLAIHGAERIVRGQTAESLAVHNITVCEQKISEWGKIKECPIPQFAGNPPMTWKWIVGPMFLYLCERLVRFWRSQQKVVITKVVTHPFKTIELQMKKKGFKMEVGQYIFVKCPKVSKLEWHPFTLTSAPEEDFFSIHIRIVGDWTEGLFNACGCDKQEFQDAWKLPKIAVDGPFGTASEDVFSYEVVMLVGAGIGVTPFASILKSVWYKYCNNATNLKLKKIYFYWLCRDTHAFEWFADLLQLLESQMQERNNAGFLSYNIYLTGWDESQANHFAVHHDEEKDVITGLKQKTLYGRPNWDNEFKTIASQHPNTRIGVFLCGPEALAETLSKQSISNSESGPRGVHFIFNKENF
Chain of Streptavidin (Streptomyces avidinii) (P22629 whole entry, looked up): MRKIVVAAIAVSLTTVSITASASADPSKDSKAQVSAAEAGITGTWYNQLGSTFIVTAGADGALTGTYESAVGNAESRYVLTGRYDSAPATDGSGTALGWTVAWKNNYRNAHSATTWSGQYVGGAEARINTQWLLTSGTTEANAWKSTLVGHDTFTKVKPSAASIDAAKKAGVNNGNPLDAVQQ
Chain of NADPH oxidase 4 (Homo sapiens) (Q9NPH5 whole entry, looked up): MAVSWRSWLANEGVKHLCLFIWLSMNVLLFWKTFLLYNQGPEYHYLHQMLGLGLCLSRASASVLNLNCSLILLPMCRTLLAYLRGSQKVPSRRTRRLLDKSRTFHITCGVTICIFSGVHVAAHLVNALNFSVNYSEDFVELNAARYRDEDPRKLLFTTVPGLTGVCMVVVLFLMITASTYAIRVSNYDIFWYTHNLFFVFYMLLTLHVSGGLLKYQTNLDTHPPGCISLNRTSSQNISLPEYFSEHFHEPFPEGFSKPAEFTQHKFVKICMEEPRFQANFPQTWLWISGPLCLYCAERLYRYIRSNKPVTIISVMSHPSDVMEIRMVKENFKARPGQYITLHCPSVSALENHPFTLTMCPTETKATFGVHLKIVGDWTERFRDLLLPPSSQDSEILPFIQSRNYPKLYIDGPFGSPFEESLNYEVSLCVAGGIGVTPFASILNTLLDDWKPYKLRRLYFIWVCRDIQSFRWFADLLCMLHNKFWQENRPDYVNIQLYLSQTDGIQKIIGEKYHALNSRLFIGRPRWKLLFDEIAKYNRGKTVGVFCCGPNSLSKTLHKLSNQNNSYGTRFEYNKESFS
Chain of Torsin-1A (Homo sapiens) (O14656 whole entry, looked up): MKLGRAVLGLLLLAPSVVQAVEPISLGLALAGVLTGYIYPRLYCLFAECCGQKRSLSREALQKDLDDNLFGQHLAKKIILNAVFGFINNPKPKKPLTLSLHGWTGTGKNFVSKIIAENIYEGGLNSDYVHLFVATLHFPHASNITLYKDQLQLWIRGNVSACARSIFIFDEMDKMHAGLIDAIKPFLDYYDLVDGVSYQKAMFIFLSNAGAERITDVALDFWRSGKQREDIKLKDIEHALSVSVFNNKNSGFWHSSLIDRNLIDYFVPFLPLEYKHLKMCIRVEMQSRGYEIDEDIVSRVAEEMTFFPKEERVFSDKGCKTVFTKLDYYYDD

Row | Compound | composite z-score [1] | z-score [2] | z-score [3] | z-score [4] | z-score [5] | composite z-score [6] | composite z-score [7] | composite z-score [8] | composite z-score [9] | composite z-score [10] | z-score [11] | composite z-score [12] | z-score [13] | z-score [14] | z-score [15] | z-score [16] | z-score [17] | z-score [18] | z-score [19] | z-score [20]
1 | C[C@H]1C2=C3C(CC[C@H]4C(OCc5ccc(F)cc5C(F)(F)F)OC[C@](C)([C@@H]34)N(C(=O)OC(C)(C)C)C2)C(CO)C1CO (stereo not given in full) | 0.24 | -2.85 (inactive) | 0.36 (inactive) | 0.779 (inactive) | 0.677 (inactive) | 1.38 | -0.0214 | 0.28 | 0.222 | -1.38 | -2.8 (inactive) | 0.687 | 1.94 (inactive) | 0.368 (inactive) | 2.1 (inactive) | 0.864 (inactive) | 0.118 | -0.678 (inactive) | -2.59 (inactive) | -1.97
2 | C=C(CCCC)/C(=C/C[C@@H](OC(C)=O)c1ccc(CO)o1)c1cc(C(=O)OC)ccc1OC | 0.259 | 0.0294 (inactive) | -0.504 (inactive) | 3.68 (inactive) | 2.34 (inactive) | 0.498 | -0.0405 | 0.436 | 0.371 | 2.15 | -0.132 (inactive) | -0.0011 | 9.64 (active) | 0.938 (inactive) | 1.3 (inactive) | 0.553 (inactive) | 0.476 | 0.615 (inactive) | -0.832 (inactive) | -1.18
3 | CCCCC(CC)C(O)C1C=CC2C(=O)N(c3ccccc3)C(=O)C2N1Nc1ccc([N+](=O)[O-])cc1 (stereo not given) | 0.382 | -0.728 (inactive) | 0.00163 (inactive) | 0.285 (inactive) | -0.0973 (inactive) | 1.41 | 0.32 | 0.202 | 0.923 | -0.277 | -0.999 (inactive) | 0.602 | 3.19 (inactive) | 0.724 (inactive) | 0.369 (inactive) | 0.487 (inactive) | -0.429 | -0.441 (inactive) | -1.6 (inactive) | -1.33
4 | COCCOC(=O)N1C(=O)[C@@]2(c3cc(C#CCC(C(=O)OC)C(=O)OC)ccc31)[C@H](c1ccc(OCCO)cc1)N1[C@H](c3ccccc3)[C@H](c3ccccc3)OC(=O)[C@H]1[C@@H]2C(=O)N1CCN(c2ncccn2)CC1 | 0.672 | -4.96 (inactive) | -1.65 (inactive) | -1.42 (inactive) | -0.912 (inactive) | 0.945 | 0.122 | 1.19 | 0.6 | 2.09 | 1.89 (inactive) | 0.297 | 6.55 (inactive) | 1.35 (inactive) | 0.14 (inactive) | -0.0311 (inactive) | 1.72 | -0.105 (inactive) | -1.13 (inactive) | -4.4
5 | COc1ccc(CCNC(=O)[C@@]2(Sc3ccc(C)cc3)CC(=O)N(Cc3cc(C(F)(F)F)cc(C(F)(F)F)c3)[C@@H]2c2ccc(CO)cc2I)cc1 | -0.466 | -0.73 (inactive) | -0.623 (inactive) | -0.554 (inactive) | 1.05 (inactive) | 0.762 | 0.0184 | 0.579 | -0.145 | 0.697 | 0.0818 (inactive) | 0.0509 | 10.5 (active) | 1.25 (inactive) | -0.459 (inactive) | 0.132 (inactive) | 0.179 | 1.15 (inactive) | -1.07 (inactive) | 0.562
6 | CO[C@H]1O[C@H](CO)[C@@H](OC(=O)Nc2ccc(C(F)(F)F)cc2)[C@H](OC(=O)Nc2ccc3c(c2)OCO3)[C@H]1OC(=O)Nc1ccc2c(c1)OCO2 | 0.259 | -4.23 (inactive) | 0.558 (inactive) | 1.54 (inactive) | 1.38 (inactive) | 0.656 | 0.234 | 0.201 | 0.746 | 0.99 | -0.463 (inactive) | 0.662 | 7.33 (inactive) | 0.993 (inactive) | 0.61 (inactive) | 0.619 (inactive) | -0.388 | -4.33 (inactive) | -0.99 (inactive) | -1.82
7 | C=C[C@H](COC(C)=O)NS(=O)(=O)c1ccc(Br)cc1 | -0.0966 | 0.0651 (inactive) | -0.0168 (inactive) | 0.26 (inactive) | 0.678 (inactive) | 1.16 | -0.0762 | 0.119 | -0.214 | 0.382 | 0.348 (inactive) | 0.0056 | 0.174 (inactive) | -0.191 (inactive) | -0.3 (inactive) | 0.252 (inactive) | 0.16 | 1.96 (inactive) | -0.0653 (inactive) | 0.0573
8 | C[C@]12C(=O)N(CCCCCCO)[C@@H]3C(=O)N(c4ccc(Cl)cc4)CC=CC31O[C@@H]1/C=C\CCCOC(=O)C12 (stereo not given in full) | -0.143 | -0.0337 (inactive) | -1.5 (inactive) | 0.0686 (inactive) | -0.475 (inactive) | -0.781 | -0.104 | -1.38 | -0.825 | 0.128 | 1.64 (inactive) | -0.25 | 2.61 (inactive) | -1.32 (inactive) | -0.397 (inactive) | -1.66 (inactive) | 0.654 | 1.12 (inactive) | 0.428 (inactive) | 2.22
9 | CC(C)C(O)C1C=CC2C(=O)N(C)C(=O)C2N1N(c1ccccc1)c1ccccc1 (stereo not given) | -0.18 | 0.909 (inactive) | 0.633 (inactive) | 0.0535 (inactive) | -0.136 (inactive) | 0.0226 | -0.0332 | -0.141 | 0.369 | -1.28 | -0.573 (inactive) | 0.213 | 0.321 (inactive) | 0.167 (inactive) | -0.255 (inactive) | 1.05 (inactive) | -1.38 | -0.71 (inactive) | -0.583 (inactive) | -0.828
